Reference: the supplement of paper PMC6555819

System: PPARg homodimer (NR concentration 180 nM)
Assay: PBM binding z-score (relative to random genomic background probes); higher = stronger binding; sequences stand for … in GC…GCGATTGACAGCGTAGAATGAAGG
Method in brief: (§1)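 Ligand-free nuclear receptor dimers were bound for 1 h to custom Agilent 4×180K protein-binding microarrays. Detection used antibodies against each partner (one per run). Binding z-scores rest on regression-normalized fluorescence, with random background probes as the reference.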

Sequence	PBM binding z-score
CCTAGTTGGTCAGCAGGTCACACACCGGATATGA	2.23
AGTCAAAGTTCAGGAGGAGGTAACGTAAAGCACG	2.81
CCAGACAGGTGAGAAGTTAACTCAGCCTCGATTA	0.326
TCGAGTAGGTTAGTCGGGGCATTAAGCCAACATA	0.173
CCTTCTGGGCCACGAAAGGTCATTGATTCAGTGA	5.35
TGTCAAAGTTCAAAGGTAACGTTAGTATCCACAC	2.93
GCGAGTTGGTCAGTAAAAGGTCACACACCGGTCG	4.06
ATATGTAGGTTAAGGGACATTCAGGTTGGTTCGC	1.9
CCTATTAGTTGGCCATAAGGGCAACCGAAGCTCG	0.599
GCTGCTAGGTCAAATGATGGTCAGCTAAAGCTCG	1.73
GCAGACAGGTGAAACGCAGGTCACTCAGGGTGGC	1.32
TCTATTAGTTGATTAGGACAACCGAAACAGCGGA	1.65
ACTATTAGTTGACTCAGGGCAACCGATACGACGC	0.52
ATCTCTACGTAAAGATAGTTCAGTGAATGCAAAT	-0.705
CGTTACGGGTCACGAGGTTATAGCACGACGAGCG	1.92
TTTCAAAGTTCAAAGGTAACGTAAGTATCCACAC	3.4
TCTGGCAGGCCAGAGGGTCACTCAAGAGGTACGG	0.353
TCATATAGGTAAAGGTGTAAGTCGAACGATATGA	0.612
TTATATAGGTAAAGGTGAAAGTCGAACGATATGA	2.08
GATACAGGGTCACGGCCAGAGTACGCGTATTGAT	2.36

Sequence	PBM binding z-score
GCTAGCAGGCAATTTGGGTCACTCAATGACGGGC	-0.111
CCTAGCCGGCCAGGGTCACTCAAGCATTTCGCTT	0.756
ACGGACAGGTGAGTGAAGGTAACTCAGCTGGACG	-0.338
ATCTCTAGGTAACCAAGTTCAGTGGATGCCGAAC	0.334
CCTAGCAGGCCAATCTGGGGCACTCAAGGCTTGA	-0.431
CGTCCAAGGACAAAGGTCAGTGAAGAGATGACGG	2.27
GATACAGGGTCAAGGCTAGAGTACGCGTATTGAT	1.69
AATACAGGGTCTTCGTAGGCCAGAGTACGCACAG	-0.584
CCTACTGGGCCAAGGTCATGGATCAGTCAAAGCA	0.941
GGAACGCGGGCAAAGTTGATAGCATCTGTCGACG	-0.0903
ACTATTAGTTGAGACGATGGCAACCGATAGGTTG	0.664
CAGCCTATGTCAGGGCCAGTATAGGAGGAACGTT	-0.0188
CCGACTGGGGCTAGGTTACCATAACGCACAGCCA	-0.278
CGAACTAGGTCATTGACAGGACTGTGAATAGTAA	1.48
CGAACGAGGGCCTGAGTTGATAGCAAATGCCGAT	-1.19
GCTAGTAGGCCATTTGGGTCACTCAATGACGGGC	0.311
GCTGCTAGGTGAGGTTGGTCAGCTAACGGGTACG	-0.464
ATACCAGGGTGATCGTGAGGTCGTTGATACTAAC	1.12
GCTAGCAGGCCATTTGGGTGACTCAATGACGGGC	-0.989
GCTGCTAGGTCAGGTTGGTCAGCAAACGGGTACG	0.7

System: PXR:RXRa (NR concentration 270 nM, RXRa partner concentration 90 nM)
Assay: as above
Method in brief: as §1

Sequence	PBM binding z-score
CCTAGTTGGTCAGCAGGTCACACACCGGATATGA	2.42
AGTCAAAGTTCAGGAGGAGGTAACGTAAAGCACG	3.09
CCAGACAGGTGAGAAGTTAACTCAGCCTCGATTA	-0.109
TCGAGTAGGTTAGTCGGGGCATTAAGCCAACATA	0.149
CCTTCTGGGCCACGAAAGGTCATTGATTCAGTGA	5.74
TGTCAAAGTTCAAAGGTAACGTTAGTATCCACAC	5.67
GCGAGTTGGTCAGTAAAAGGTCACACACCGGTCG	5.14
ATATGTAGGTTAAGGGACATTCAGGTTGGTTCGC	0.934
CCTATTAGTTGGCCATAAGGGCAACCGAAGCTCG	0.101
GCTGCTAGGTCAAATGATGGTCAGCTAAAGCTCG	1.82
GCAGACAGGTGAAACGCAGGTCACTCAGGGTGGC	2.65
TCTATTAGTTGATTAGGACAACCGAAACAGCGGA	0.749
ACTATTAGTTGACTCAGGGCAACCGATACGACGC	0.329
ATCTCTACGTAAAGATAGTTCAGTGAATGCAAAT	0.115
CGTTACGGGTCACGAGGTTATAGCACGACGAGCG	4.65
TTTCAAAGTTCAAAGGTAACGTAAGTATCCACAC	5.62
TCTGGCAGGCCAGAGGGTCACTCAAGAGGTACGG	1.59
TCATATAGGTAAAGGTGTAAGTCGAACGATATGA	0.127
TTATATAGGTAAAGGTGAAAGTCGAACGATATGA	0.997
GATACAGGGTCACGGCCAGAGTACGCGTATTGAT	4.75

Sequence	PBM binding z-score
GCTAGCAGGCAATTTGGGTCACTCAATGACGGGC	0.273
CCTAGCCGGCCAGGGTCACTCAAGCATTTCGCTT	2.84
ACGGACAGGTGAGTGAAGGTAACTCAGCTGGACG	-0.142
ATCTCTAGGTAACCAAGTTCAGTGGATGCCGAAC	1.94
CCTAGCAGGCCAATCTGGGGCACTCAAGGCTTGA	-0.51
CGTCCAAGGACAAAGGTCAGTGAAGAGATGACGG	3.18
GATACAGGGTCAAGGCTAGAGTACGCGTATTGAT	3.72
AATACAGGGTCTTCGTAGGCCAGAGTACGCACAG	-0.0215
CCTACTGGGCCAAGGTCATGGATCAGTCAAAGCA	3.26
GGAACGCGGGCAAAGTTGATAGCATCTGTCGACG	-0.43
ACTATTAGTTGAGACGATGGCAACCGATAGGTTG	-0.242
CAGCCTATGTCAGGGCCAGTATAGGAGGAACGTT	-0.63
CCGACTGGGGCTAGGTTACCATAACGCACAGCCA	-0.509
CGAACTAGGTCATTGACAGGACTGTGAATAGTAA	1.11
CGAACGAGGGCCTGAGTTGATAGCAAATGCCGAT	-0.457
GCTAGTAGGCCATTTGGGTCACTCAATGACGGGC	0.202
GCTGCTAGGTGAGGTTGGTCAGCTAACGGGTACG	-0.499
ATACCAGGGTGATCGTGAGGTCGTTGATACTAAC	3.24
GCTAGCAGGCCATTTGGGTGACTCAATGACGGGC	-0.366
GCTGCTAGGTCAGGTTGGTCAGCAAACGGGTACG	0.33
